# Source: PubChem BioAssay (NCI)
# This is part of a sample that, as a whole, favours compounds with a hit. Of some 83,000 tested, about 20% had one in any assay.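 96-well plates, one dose, 48 hours. Percent growth reported; active if below 10.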 Active and inactive are the calls of the source.
# System: SR leukemia
# Test: NCI-60 one-dose screen, 48 h (100 = growth as untreated, 0 = no growth, -100 = all killed)
# Conditions: 10 µM
row,SMILES,growth
1,Brc1ccc2c(c1)-c1ccccc1C1=NCCN12,-0.353% (active)
2,CC(C)N(CCOc1cccc(-c2nc3sccn3c2-c2ccnc(S(C)(=O)=O)n2)c1)C(C)C,64.3% (inactive)
3,Cc1ccc(/C=C/C(=O)C(=O)/C=C/c2ccc(C)cc2)cc1,68% (inactive)
4,O=C(Nc1cc(Cl)cc2c1-c1ccc(Cl)cc1C2O)C(Cl)Cl (stereo unspecified),82.3% (inactive)
5,COc1cc(Cc2cc(-c3ccccc3)n[nH]c2=O)cc(OC)c1OC,25% (inactive)
6,Cc1cc(C(C#N)c2ccc(Cl)cc2)c(Cl)cc1NC(=O)c1cc(I)cc(I)c1O (stereo unspecified),27.6% (inactive)
7,C/C=C/C1=CN2C(=O)c3cc(OC4OC(C)C(NC)C(C)(O)C4O)c(C)c(O)c3N=C[C@@H]2C1 (stereo partly specified),0.588% (active)
8,CNC(=O)c1c(I)c(NC(C)=O)c(I)c(C(=O)O)c1I,104% (inactive)
9,COc1ccc(Nc2cnc3cc(NS(=O)(=O)c4ccc(C)cc4)ccc3n2)cc1,30% (inactive)
10,COc1cc(-c2nn(-c3ccc(NC(=O)NCCCNC(=O)c4ccccc4)cc3)cc2-c2ccncc2)ccc1Cl,20.2% (inactive)
11,OCC1OC(n2ccc3c(NO)ncnc32)C(O)C1O (stereo unspecified),-30.2% (active)
12,C[C@]12CC[C@@H]3c4ccc(OS(=O)(=O)O)cc4CC[C@H]3[C@@H]1CC[C@@H]2NS(=O)(=O)c1ccc(-c2ccccc2)cc1,38.6% (inactive)
13,CCN1CCN(CCC(=O)Nc2cccc(-n3cc(-c4ccncc4)c(-c4ccc(Cl)c(OC)c4)n3)c2)CC1,-12.3% (active)
14,COc1ccc(-c2nnc(SCC(=O)Nc3ccc(C(=O)/C=C/c4ccccc4)cc3)n2-c2ccccc2)cc1OC,57.5% (inactive)

# System: RPMI-8226 leukemia
# Test: as above
# Conditions: 10 µM
row,SMILES,growth
1,COc1ccc(-c2onc(N)c2-c2cc(OC)c3c(c2)OCO3)cc1,26.7% (inactive)
2,C[C@]12CC[C@@H]3c4ccc(O)cc4CC[C@H]3[C@@H]1CC[C@@H]2NS(=O)(=O)c1ccc(C(F)(F)F)cc1,34.8% (inactive)
3,O=C(CSc1nnc(-c2ccc(Cl)cc2)o1)Nc1ccc(C(=O)/C=C/c2ccc(Cl)cc2)cc1,92.5% (inactive)
4,Cc1cc(CCNC=O)c(C)c2c1sc1ccccc12,92.4% (inactive)
5,COc1cc2cc(Oc3ccc(NC(=O)c4ccc(Cl)c(C(F)(F)F)c4)cc3)c(C)nc2cc1OC,9.15% (active)
6,CC(C)(C)c1ccc(S(=O)(=O)N[C@H]2CC[C@H]3[C@@H]4CCc5cc(O)ccc5[C@H]4CC[C@]23C)cc1,37.9% (inactive)
7,COc1cc2cc(Oc3ccc(NC(=O)c4cccc(C(F)(F)F)c4)cc3)c(C)nc2cc1OC,17.5% (inactive)
8,COc1ccc(/C=C2\CCCC3=C2NC(N)=NC3c2ccc(OC)c(OC)c2)cc1OC (stereo unspecified),15.2% (inactive)
9,Cc1c(Cl)cccc1NC(=O)CN1CCOCC1,101% (inactive)
10,CC(C)(C)OC(=O)N1CCc2c(sc3ncnc(N/N=C/c4ccc(Br)cc4)c23)C1,19.1% (inactive)
11,CCCCc1oc2ccccc2c1C(=O)c1cc(I)c(OCCN(CC)CC)c(I)c1,-29.5% (active)
12,CCc1c2c(nc3ccc(OC(=O)N4CCC(N5CCCCC5)CC4)cc13)-c1cc3c(c(=O)n1C2)COC(=O)[C@]3(O)CC,60.8% (inactive)
13,NS(=O)(=O)Oc1ccc(-c2ccc3sccc3c2)cc1,107% (inactive)
14,O=C(Nc1ccc(OS(=O)(=O)c2ccccc2)cc1)C1CCCCC1,76.4% (inactive)
15,S=c1cnc2ccccc2[nH]1,100% (inactive)
16,COc1cc(-c2nn(-c3cccc(NC(=O)NCCNC(=O)c4cccc(C(F)(F)F)c4)c3)cc2-c2ccncc2)ccc1Cl,21.4% (inactive)
17,C[C@@H](O)[C@H]1C(=O)N2C(C(=O)O)=C(SCCN=CN)C[C@H]12,-3.62% (active)
18,CC[C@@H](C(=O)[C@@H](C)[C@@H](O)[C@H](C)[C@@H]1O[C@@H]([C@@H](CC)C(=O)O)CC[C@@H]1C)C1O[C@]2(C=CC(=O)[C@]3(CC[C@@](C)([C@H]4CC[C@](O)(CC)[C@H](C)O4)O3)O2)[C@H](C)C[C@@H]1C (stereo partly specified),4.99% (active)
19,CCC(c1ccc(OC)cc1)C(CC)c1ccc(O)c(CN2CCN(C)CC2)c1 (stereo unspecified),-21.6% (active)
20,COc1ccc(C(=O)N2C=Cc3ccccc3C2C#N)cc1 (stereo unspecified),94.9% (inactive)
21,Cc1cc(SC#N)cc(C(C)(C)C)c1O,96.6% (inactive)
22,COc1ccc(-c2n[nH]nc2-c2cc(OC)c3c(c2OC)OCO3)cc1,25.1% (inactive)
